Data from PubChem BioAssay (EPA / NIEHS).
Calls of active or inactive are those of the source. Rule for the calls: active = hit-call score of the fitted dose curve at least 0.9, where 1 is the maximum; inactive = score below 0.9.

Read-out: Glutathione S-Transferase (GSTA2), GSTA2 (gene 2939)
Test: LTEA_HepaRG_GSTA2: Life Technologies and Expression Analysis (LTEA) Assay for Glutathione S-Transferase (GSTA2) using HepaRG (AID 2283497)
Details: mRNA level, 48 h; actives raise or lower the signal
Description: LTEA_HepaRG is a cell based, multiplexed-readout assay that uses HepaRG, a human liver cell line, with measurements taken at 48 hours after chemical dosing on a 96-well plate.LTEA_HepaRG_GSTA2 is one of 102 assay component(s) measured in the LTEA HepaRG cell culture assay. It is a marker of Oxidative Stress.Data from the assay component LTEA_HepaRG_GSTA2 was analyzed into 1 endpoint. This assay endpoint, LTEA_HepaRG_GSTA2, was analyzed with bidirectional fitting relative to DMSO as the negative control and baseline of activity. Using a type of inducible reporter, measures of mRNA induction for gain or loss-of-signal activity can be used to understand regulation of transcription factor activity. To generalize the intended target to other relatable targets, this assay endpoint is annotated to the transferase intended target family, where the subfamily is alkyl and aryl transferase.
A total of 1060 chemcials from the ToxCast library were tested in eight-point concentration-response experiments. Cell culture and cytotoxicity assays were conducted at Thermo Fisher Scientific's Custom Services facility (Madison, WI). A single lot of human HepaRG cells (Thermo Fisher Scientific, Frederick, MD) was used for the cell culture experiments. 96-well format collagen type I coated plates of human HepaRG cells were prepared using established methods. Briefly, cryopreserved HepaRG cells were thawed, plated at a density of approximately 100,000 cells/well in HepaRG Thaw, Plate, and General Purpose media (HPRG770, Thermo Fisher Scientific), and incubated for 48 hours. 0.5% DMSO was selected as vehicle control to balance the requisite need of DMSO in HepaRG cultures to maintain differentiation (for example, baseline metabolism, proportions of hepatocytes vs. cholangiocytes), while enabling further hepatic receptor pathway activation (for example, PXR and CAR) in response to chemical exposure. 48 hours after plating, the culture medium was replaced with HepaRG Serum-Free Incudtion Media. Cells were exposed to each test chemical in duplicate and maintained in CO2 incubators for another 48 hours. Chemical plates were thawed to room temperature and 200x concentrations of treatment groups were prepared. 8-point conentration-reponse curves were made with the highest exposure at 100 uM, followed by half-log dilutions, all in 0.5% DMSO. Each test plate contained variouse controls, induction positive controls (1mM phenobarbital), cytotoxicity positive controls ([…] aflatoxin B1), vehicle controls (0.5% DMSO), and total lysis controls (0.5% DMSO). Cell morphology images were taken using an Essen IncuCyte FLR automated microscope, with six 96-well plates imaged in about 24 minutes. Images were captured and exported and JPEG files. Spent culture media was transfered to black-well plates for the LDH assay, and remaining media was sorted at -80 C for later use. Cells were treated with RLT buffer and frozen until shipped for gene expression analysis. Total RNA was isolated from the cell suspension in 75 uL of Buffer RLT (Qiagen, Germantown, MD 20874) by Quintiles/Expression Analysis (Durham, NC) using a custom isolation procedure. Total RNA from each plate well was transferred to a preamplification plate. Fluidigm's 96.96 Dynamic ArrayTM (Fluidigm, Amsterdam, the Netherlands) technology was used for gene expression analyses by quantitative reverse transcription polymerase chain reaction (qRT-PCR, performed by Quintiles/Expression Analysis, Durham, NC)89. Standard TaqManTM Assays (Applied Biosystems/ThermoFisher Scientific, Foster City, CA) were used to assess the expression of 93 genes selected based on their selectivity and sensitivity to important hepatic receptors known to be modulated by environmental chemicals; importance in human hepatocyte functionality; and hepatotoxicity. […]

Compound | outcome | AC50
c1cc2c3c(cccc3c1)CC2 | inactive | 
CCCCCCCc1ccc(O)cc1 | inactive | 
CN(C)C(=O)Cl | inactive | 
Nc1ccc(Cl)cc1 | inactive | 
CC(C)(C)OOC(C)(C)C | inactive | 
CC(Cc1ccc(OCC(=O)O)cc1)NCC(O)c1csc(C(F)(F)F)n1 (stereo not given) | inactive | 
CCOP(=S)(OCC)SCSCC | inactive | 
Nc1ccc2ccccc2c1 | inactive | 
ClC(Cl)c1ccccc1 | inactive | 
CCCCc1ccccc1 | inactive | 
O=P1(N(CCCl)CCCl)NCCCO1 (stereo not given) | inactive | 
Cc1ccc(N)cc1N | inactive | 
O=C(O)C(Cl)Cl | inactive | 
c1nc[nH]n1 | inactive | 
CCOP(=S)(Oc1ccc([N+](=O)[O-])cc1)c1ccccc1 (stereo not given) | inactive | 
c1ccc2c(c1)Nc1ccccc1S2 | inactive | 
Cc1cccc(N)c1 | inactive | 
CCC1(c2ccccc2)C(=O)N=C(O)NC1=O (stereo not given) | inactive | 
CSC(C)(C)C=NO | inactive | 
CCC(C)(C)c1ccc(O)cc1 | inactive | 

Compound | outcome | AC50
COCCOCCO | inactive | 
O=[N+]([O-])c1ccccc1 | inactive | 
CCOc1ccc(C(C)(C)COCc2cccc(Oc3ccccc3)c2)cc1 | inactive | 
CCCCN(CCCC)SN(C)C(=O)Oc1cccc2c1OC(C)(C)C2 | inactive | 
O=[N+]([O-])c1ccc(Cl)c(Cl)c1 | inactive | 
CCNc1nc(Cl)nc(NC(C)(C)C)n1 | inactive | 
CC(C)(C)c1ccc(O)cc1 | inactive | 
Cc1ccc(O)cc1C | inactive | 
Nc1cc2c3c(c1)C(c1ccccc1)=N[C@@H](NC(=O)c1cccnc1)C(=O)N3CC2 | inactive | 
CCCN(CCC)c1c([N+](=O)[O-])cc(C(C)C)cc1[N+](=O)[O-] | inactive | 
CCN(CC)c1ccccc1 | inactive | 
ClC(Cl)(Cl)c1ccccc1 | inactive | 
O=P(Oc1ccccc1)(Oc1ccccc1)Oc1ccccc1 | inactive | 
OCC1CO1 (stereo not given) | inactive | 
Cc1ccc([N+](=O)[O-])cc1C | inactive | 
[N-]=[N+]=[N-] |  | 79.3 µM (active)
CC(Cl)(Cl)C(=O)O | inactive | 
CCCCN(CCCC)N=O | inactive | 
O=C(O)C1C(C(=O)O)C2(Cl)C(Cl)=C(Cl)C1(Cl)C2(Cl)Cl (stereo not given) | inactive | 
c1ccc(OP(Oc2ccccc2)Oc2ccccc2)cc1 | inactive | 
